Experiment [1] can be described thus: Nuclear factor erythroid 2-related factor 2/antioxidant responsive element (Nrf2/ARE) small molecule agonists: qHTS cell viability counter screen in human keratinocytes (AID 1919968; active = well fitted curve in the direction sought with a large enough effect in the repeat runs; an effect the other way counts as inactive or inconclusive; also: nearly all actives have a fitted effect of over 55% in size; also: potency is read from the fitted curve at half-maximal effect). In outline:
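CellTiter-Fluor fluorescence, read 1 h after reagent, gave viability in the same wells as the ARE-luciferase assay. KeratinoSens cells (1,500/well) had 23 h compound exposure at 37 C/5% CO2 following 5 h plating.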
For orientation: Quantitative high-throughput screening tests each substance at several concentrations.

Experiment [2] can be described thus: Nuclear factor erythroid 2-related factor 2/antioxidant responsive element (Nrf2/ARE) small molecule agonists: luciferase reporter gene qHTS assay in human keratinocytes (AID 1919969; also: nearly all actives have a fitted effect of over 35% in size; also: potency is read from the fitted curve at half-maximal effect). (A reporter such as luciferase makes a cellular process visible.)
Experiment [3] deals with Gonadotropin-releasing hormone receptor (Homo sapiens) (UniProt P30968). The experiment can be described thus: Human gonadotropin-releasing hormone receptor (GnRHR) small molecule agonists, calcium flux assay in GnRHR-HEK293 cells (AID 1920063). Also: nearly all actives have a fitted effect of over 35% in size. In short, it runs like this: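 Agonist mode: compounds at 15 concentrations, in triplicate, went onto calcium dye-loaded GnRHR-HEK293 cells. Intracellular calcium was then followed as 480/540 nm fluorescence at 1 s intervals over 3 min.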
Gonadotropin-releasing hormone receptor (Homo sapiens), sequence (P30968 whole entry, looked up): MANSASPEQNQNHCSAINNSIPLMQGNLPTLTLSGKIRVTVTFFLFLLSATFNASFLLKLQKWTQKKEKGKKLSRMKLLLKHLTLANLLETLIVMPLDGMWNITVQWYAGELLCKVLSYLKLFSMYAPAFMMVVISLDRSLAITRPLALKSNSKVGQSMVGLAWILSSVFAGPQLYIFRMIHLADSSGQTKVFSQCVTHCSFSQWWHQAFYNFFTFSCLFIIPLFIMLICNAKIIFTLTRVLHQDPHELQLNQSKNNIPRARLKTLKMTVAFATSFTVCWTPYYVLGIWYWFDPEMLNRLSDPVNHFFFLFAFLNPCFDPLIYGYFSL

The target in experiment [4] is KiSS-1 receptor (Homo sapiens) (UniProt Q969F8). The experiment can be described thus: Human kisspeptin (KISS1R) small molecule agonists, calcium flux assay in KISS1R-HEK293 cells (AID 1920064; active = well fitted curve in the direction sought with a large enough effect in the repeat runs; an effect the other way counts as inactive or inconclusive). In outline: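 Agonist mode: intracellular calcium rise tracked at 1 s intervals over 3 min (480/540 nm) immediately after compound addition to dye-loaded KISS1R-HEK293 stable cells. Each compound tested at 15 concentrations in triplicate.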
KiSS-1 receptor (Homo sapiens), sequence (Q969F8 whole entry, looked up): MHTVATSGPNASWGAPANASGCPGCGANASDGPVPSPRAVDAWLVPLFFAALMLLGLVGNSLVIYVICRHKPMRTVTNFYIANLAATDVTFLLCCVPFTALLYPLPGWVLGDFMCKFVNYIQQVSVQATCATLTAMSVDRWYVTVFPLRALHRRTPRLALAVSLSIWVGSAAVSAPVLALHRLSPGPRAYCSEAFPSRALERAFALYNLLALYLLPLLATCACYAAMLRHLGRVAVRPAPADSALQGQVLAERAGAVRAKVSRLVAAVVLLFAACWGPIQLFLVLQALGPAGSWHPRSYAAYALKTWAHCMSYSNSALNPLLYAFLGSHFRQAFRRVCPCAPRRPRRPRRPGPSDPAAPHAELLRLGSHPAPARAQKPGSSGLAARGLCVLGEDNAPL
In general terms: Calcium assays in cells follow changes in intracellular calcium, usually with a dye or a luminescent sensor.

A short description of experiment [5]: G protein-coupled receptor (GPCR) small molecule agonists, calcium flux assay: HEK293 wild type cell line counter screen (AID 1920065). In short, it runs like this: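 Calcium flux counter screen: compound added in agonist mode at 15 concentrations in triplicate to dye-loaded parental HEK293 cells. Fluorescence (480/540) read kinetically for 3 min; ATP served as positive control.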

Experiment [6] is described as follows: p53 small molecule agonists, cell-based qHTS assay with human liver microsomes: qHTS cell viability counter screen (AID 1963579). Also: nearly all actives have a fitted effect of over 45% in size. Also: potency is read from the fitted curve at half-maximal effect. In outline:
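p53RE-bla cells (4,000/well) were pre-incubated 5 h at 37 C, then given compounds in DMSO plus human liver microsomes (0.5 mg/mL final) and NADPH (0.5 mg/mL final) for 16 h at 37 C. Viability was read by CellTiter-Glo luminescence.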

Experiment [7] can be described thus: p53 small molecule agonists, cell-based qHTS assay with rat liver microsomes: qHTS cell viability counter screen (AID 1963580). Also: nearly all actives have a fitted effect of over 45% in size. In outline: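 Rat liver microsome (0.5 mg/mL final) and NADPH (0.5 mg/mL final) co-incubation with compounds for 16 h at 37 C on HCT-116 p53RE-bla cells; cytotoxicity taken from intracellular ATP luminescence.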
Experiment [8] is described as follows: p53 small molecule agonists, cell-based qHTS assay: qHTS cell viability counter screen (AID 1963581). Also: nearly all actives have a fitted effect of over 45% in size. In outline:
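Counter screen read by CellTiter-Glo luminescence (ATP content, 30 min at room temperature), run in the same wells as the beta-lactamase reporter read. HCT-116 p53RE-bla cells saw compounds for 16 h at 37 C.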

Experiment [9] in a line: p53 small molecule agonists, cell-based qHTS assay (AID 1963582; active = well fitted activation curve with a large enough effect in the signal ratio in the repeat runs, not every such curve was filed as active; the % refers to the signal ratio). In outline:
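Read-out is beta-lactamase FRET fluorescence after 2 h at room temperature with LiveBLAzer B/G substrate. p53 response element-bla cells were treated 16 h at 37 C with compounds in DMSO, added 5 h after seeding.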

For experiment [10], the target named is Beta-2 adrenergic receptor (Homo sapiens) (UniProt P07550). In words: Adrenergic beta2 receptor (ADRB2) small molecule antagonists, cell-based qHTS assay (AID 1963592). Also: nearly all actives have a fitted effect of over 50% in size. Also: potency is read from the fitted curve at half-maximal effect. In short, it runs like this:
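Assay format: CHO-ADRB2 cells, 18-20hr seeding at 37C/5% CO2, then compound plus 1nM isoproterenol agonist mix for 0.5hr RT. Homogeneous time-resolved fluorescence cAMP detection after 1hr, expressed as 665/615 nm ratio.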

Experiment [11] has as its target D(2) dopamine receptor (Homo sapiens) (UniProt P14416). In words: Dopamine D2 receptor (DRD2) small molecule agonists, cell-based qHTS assay (AID 1963594). Also: nearly all actives have a fitted effect of over 35% in size. In outline: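 cAMP accumulation in DRD2-HEK293 cells measured by HTRF after 1 h detection; compounds added 10 min before NKH477 (200nM […]) forskolin-analogue stimulation, 30 min at room temperature, with Ro20-1724 present at 0.1 mM final.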

For experiment [12] the target is unchanged. The experiment can be described thus: Dopamine D2 receptor (DRD2) small molecule antagonists, cell-based qHTS assay (AID 1963595; active = well fitted inhibition curve with a large enough effect in the signal ratio in the repeat runs, with a control signal flat; the % refers to the signal ratio). In outline:
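DRD2-HEK293; 0.1 mM Ro20-1724; cpd 10 min RT; NKH477 200 nM + quinpirole 12 nM, 30 min RT; HTRF cAMP (cAMP-d2/anti-cAMP cryptate), 665/620 nm ratio after 1 h.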

In experiment [13] the target is 5-hydroxytryptamine receptor 2A (Homo sapiens) (UniProt P28223). In words: 5-hydroxytryptamine receptor 2A (HTR2A) small molecule agonists, cell-based qHTS assay (AID 1963587). Also: nearly all actives have a fitted effect of over 30% in size. In outline: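 Kinetic calcium-flux fluorescence (2 min, 1 sec intervals) after compound addition in agonist mode. HTR2A-CHO cells were cultured 18 h, then dye-loaded 1 h at 37 C.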
5-hydroxytryptamine receptor 2A (Homo sapiens), sequence (P28223 whole entry, looked up): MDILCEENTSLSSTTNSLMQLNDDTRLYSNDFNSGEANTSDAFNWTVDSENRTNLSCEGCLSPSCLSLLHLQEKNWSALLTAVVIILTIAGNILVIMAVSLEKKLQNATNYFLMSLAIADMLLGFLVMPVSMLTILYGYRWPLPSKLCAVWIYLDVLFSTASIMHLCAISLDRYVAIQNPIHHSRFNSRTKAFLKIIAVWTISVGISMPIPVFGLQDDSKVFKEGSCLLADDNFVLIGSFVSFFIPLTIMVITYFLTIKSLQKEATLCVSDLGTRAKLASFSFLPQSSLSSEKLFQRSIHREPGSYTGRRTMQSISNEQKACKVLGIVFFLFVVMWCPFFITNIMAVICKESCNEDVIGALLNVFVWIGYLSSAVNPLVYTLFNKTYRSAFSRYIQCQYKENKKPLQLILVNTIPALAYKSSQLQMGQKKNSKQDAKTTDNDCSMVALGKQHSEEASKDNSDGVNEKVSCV
In experiment [14] the target is Muscarinic acetylcholine receptor M1 (Homo sapiens) (UniProt P11229). In words: Cholinergic receptor muscarinic 1 (CHRM1) small molecule antagonists, cell-based qHTS assay (AID 1963588). Also: nearly all actives have a fitted effect of over 40% in size. In short, it runs like this: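 Compounds were tested at 15 concentrations in three independent runs. Dye-loaded CHRM1-CHO cells were exposed 5 min at room temperature before stimulation by acetylcholine added at 50nM. Intracellular calcium was read kinetically on FDSS for 3 min.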
Muscarinic acetylcholine receptor M1 (Homo sapiens), sequence (P11229 whole entry, looked up): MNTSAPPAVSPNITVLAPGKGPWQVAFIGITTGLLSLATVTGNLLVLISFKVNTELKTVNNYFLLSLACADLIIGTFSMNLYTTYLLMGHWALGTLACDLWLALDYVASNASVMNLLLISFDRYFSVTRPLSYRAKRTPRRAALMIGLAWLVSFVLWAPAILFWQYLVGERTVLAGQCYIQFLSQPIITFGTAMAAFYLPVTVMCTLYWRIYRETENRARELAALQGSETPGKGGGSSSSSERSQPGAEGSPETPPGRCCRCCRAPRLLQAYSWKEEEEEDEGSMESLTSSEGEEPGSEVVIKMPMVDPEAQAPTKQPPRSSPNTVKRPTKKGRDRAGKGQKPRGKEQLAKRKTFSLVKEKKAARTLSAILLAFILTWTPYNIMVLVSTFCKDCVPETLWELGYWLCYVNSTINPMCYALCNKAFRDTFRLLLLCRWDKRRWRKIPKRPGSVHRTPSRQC

Experiment [15] has the same target. The experiment can be described thus: Cholinergic receptor muscarinic 1 (CHRM1) small molecule agonists, cell-based qHTS assay (AID 1963589). Also: nearly all actives have a fitted effect of over 35% in size. In short, it runs like this:
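Agonist-mode calcium-flux screen: compounds at 15 concentrations, three independent runs, were pin-transferred onto dye-loaded human CHRM1-CHO cells. Fluorescence was then recorded kinetically every second over minutes.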

The nature of experiment [16]: cAMP Responsive Elements (CRE) small molecule agonists, cell-based qHTS assay (AID 1963590). In short, it runs like this: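 Agonist mode: compound added to CRE-bla HEK 293T cells (2,000/well, 18 h after plating) for 3 h at 37 C/5% CO2. Reporter activity detected via FRET beta-lactamase substrate, 2 h room-temperature loading.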
Experiment [17] can be described thus: cAMP Responsive Elements (CRE) small molecule antagonists, cell-based qHTS assay (AID 1963591; active = well fitted inhibition curve with a large enough effect in the signal ratio in the repeat runs, not every such curve was filed as active; the % refers to the signal ratio). In outline:
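Antagonist mode: compounds are added alongside the adenylyl cyclase activator NKH477 (0.25 uM final) to CRE-bla HEK293T cells for 3 h. LiveBLAzer FRET substrate, 2 h at room temperature, reports bla expression.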

In experiment [18] the target is 5-hydroxytryptamine receptor 2A (Homo sapiens) (UniProt P28223). The experiment can be described thus: 5-hydroxytryptamine receptor 2A (HTR2A) small molecule antagonists, cell-based qHTS assay (AID 1963586). Also: nearly all actives have a fitted effect of over 45% in size. In outline:
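CHO cells stably expressing human HTR2A were plated for 18 h at 37 C, then loaded with calcium dye for 1 h. Compounds were preincubated 5 min at room temperature before DOI (4 nM solution) was added. Kinetic fluorescence was read for 3 min.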

Experiment [19] concerns the target Beta-2 adrenergic receptor (Homo sapiens) (UniProt P07550). In words: Adrenergic beta2 receptor (ADRB2) small molecule agonists, cell-based qHTS assay (AID 1963593).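 Also: CHO cells stably overexpressing human ADRB2.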 In outline:
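CHO cells stably over-expressing ADRB2 were plated overnight at 37C, then dosed with compounds plus a stimulation mix containing 100uM IBMX and 25uM Ro-20-1724 for 0.5hr at room temperature. cAMP was measured by HTRF competition, 1hr.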

Experiment [20] can be described thus: p53 small molecule agonists, cell-based qHTS assay with human liver microsomes (AID 1963577). In short, it runs like this:
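p53RE-bla reporter cells were pre-incubated 5 h at 37 C, then treated with compounds plus human liver microsomes (0.5 mg/mL final) and NADPH (0.5 mg/mL final) for 16 h at 37 C. Beta-lactamase activity was read by LiveBLAzer fluorescence after 2 h at room temperature.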

Molecules are shown by their SMILES. Several values for one entry are separate records, joined by “and”; a condition that tells them apart may be missing. Equal entries are not always repeated. Inconclusive results are not listed. Some structures have more than one record in an assay (separate samples or runs), and their calls can disagree. Activity calls are given as the source filed them. Unless noted, calls follow the shape of the full dose curve.

D(2) dopamine receptor (Homo sapiens), sequence (P14416 whole entry, looked up): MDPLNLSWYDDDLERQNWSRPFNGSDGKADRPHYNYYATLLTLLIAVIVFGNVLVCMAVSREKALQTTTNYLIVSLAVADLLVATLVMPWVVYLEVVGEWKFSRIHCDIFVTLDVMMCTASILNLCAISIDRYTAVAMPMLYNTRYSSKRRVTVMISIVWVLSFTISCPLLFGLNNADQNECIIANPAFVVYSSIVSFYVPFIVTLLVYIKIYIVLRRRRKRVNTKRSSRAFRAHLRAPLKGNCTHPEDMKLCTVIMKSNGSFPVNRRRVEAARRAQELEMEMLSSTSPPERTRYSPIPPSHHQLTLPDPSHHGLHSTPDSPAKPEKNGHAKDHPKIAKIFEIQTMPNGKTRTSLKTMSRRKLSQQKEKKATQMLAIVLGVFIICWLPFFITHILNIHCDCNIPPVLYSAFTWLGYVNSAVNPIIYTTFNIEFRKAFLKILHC
Beta-2 adrenergic receptor (Homo sapiens), sequence (P07550 whole entry, looked up): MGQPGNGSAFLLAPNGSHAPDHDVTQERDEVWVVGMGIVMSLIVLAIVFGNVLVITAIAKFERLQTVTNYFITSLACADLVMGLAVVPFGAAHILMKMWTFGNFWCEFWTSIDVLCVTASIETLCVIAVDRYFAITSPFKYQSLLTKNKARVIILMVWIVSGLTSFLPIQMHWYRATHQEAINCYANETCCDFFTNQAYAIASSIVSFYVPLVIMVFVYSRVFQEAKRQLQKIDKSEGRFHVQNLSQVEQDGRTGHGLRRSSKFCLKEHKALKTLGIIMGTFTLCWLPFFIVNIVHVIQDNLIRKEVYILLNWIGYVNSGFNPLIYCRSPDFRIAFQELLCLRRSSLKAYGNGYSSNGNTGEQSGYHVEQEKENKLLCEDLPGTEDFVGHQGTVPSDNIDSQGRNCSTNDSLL

`COC(=O)[C@H]1[C@H]2C[C@@H]3c4[nH]c5cc(OC)ccc5c4CCN3C[C@H]2C[C@@H](OC(=O)c2cc(OC)c(OC)c(OC)c2)[C@@H]1OC`: the Potency is 48.5 µM (active) and inactive in experiment [1]; 54.4 µM (active) and 19.9 µM (active) and inactive in experiment [10]. Also, the Potency entry in experiment [2], in experiment [3], in experiment [4], in experiment [5], in experiment [6] and in experiment [7] was “inactive” throughout. Further, the Potency entry in experiment [8], in experiment [9], in [11] and in experiment [12] was “inactive” each time.

Consider `COCCOC(=O)c1ccccc1C(=O)OCCOC`, for which the Potency entry in [1], in experiment [2], in experiment [3], in [4], in [5] and in [7] was “inactive” each time. For the same compound, the Potency result in [8], in experiment [9], in experiment [13], in experiment [14], in experiment [15] and in [16] was “inactive” throughout. Besides, the Potency result in experiment [17], in experiment [10], in experiment [11] and in experiment [12] was “inactive” each time.

Regarding `C=C(C)C(=O)OCC(C)O` (stereo not drawn), the Potency result in [1], in [2], in [3], in experiment [4], in experiment [5] and in [6] was “inactive” each time. The Potency result in [7], in experiment [8], in experiment [18], in experiment [13], in experiment [14] and in experiment [15] was “inactive” in each case. In addition, the Potency entry in [16], in [17], in experiment [10], in experiment [19], in [11] and in experiment [12] was “inactive” throughout.

Regarding `COC(=O)C1CCC(C(=O)OC)CC1` (stereo not drawn), the Potency result in [1], in experiment [2], in [3], in [4], in experiment [5] and in [20] was “inactive” throughout. Moreover, the Potency result in [6], in experiment [7], in [8], in experiment [9], in experiment [18] and in [13] was “inactive” in each case. The Potency entry in experiment [14], in experiment [16], in experiment [17], in experiment [19], in experiment [11] and in [12] was “inactive” in each case.

`O=C(O)CCCC[C@@H]1SC[C@@H]2NC(=O)N[C@@H]21`: the Potency entry in [1], in [2], in experiment [3], in experiment [4], in experiment [5] and in experiment [6] was “inactive” throughout. The Potency result in [7], in experiment [8], in experiment [18], in experiment [13], in experiment [14] and in experiment [15] was “inactive” throughout. Moreover, the Potency result in experiment [16], in experiment [17], in experiment [10], in [19] and in experiment [11] was “inactive” throughout.

Regarding `COC(=O)CCC(=O)OC`, the Potency result in experiment [1], in experiment [2], in experiment [3], in experiment [4], in experiment [5] and in experiment [6] was “inactive” in each case. Moreover, the Potency entry in experiment [7], in [8], in experiment [9], in [18], in [13] and in experiment [14] was “inactive” in each case. The Potency result in [15], in experiment [16], in experiment [17], in [10], in experiment [19] and in experiment [11] was “inactive” throughout. Further, the Potency entry in [12] is “inactive”.

In the case of `CC1=C(/C=C/C(C)=C/C=C/C(C)=C/C(=O)Nc2ccc(O)cc2)C(C)(C)CCC1`, the Potency in experiment [1] was 49.8 µM (active) and 13.3 µM (active); in experiment [2] it was 2.22 µM (active) and 2.11 µM (active); in experiment [6] it was 41.8 µM (active) and inactive. Also, the Potency entry in experiment [3], in experiment [4], in [5], in experiment [20], in [7] and in [9] was “inactive” in each case. Also, the Potency entry in [18], in experiment [13], in experiment [14], in [15], in experiment [16] and in [10] was “inactive” in each case. Moreover, the Potency result in [19], in [11] and in [12] was “inactive” each time.

Source of the values: PubChem BioAssay (Tox21).
